# Measurements taken from PubChem BioAssay (Tox21).
# A number with no mark means an inactive call. Entries that show only a call come without a potency. Active and inactive are the calls of the source. Calls come from the whole dose curve; as a rule, active = well fitted activation curve with a large enough effect in the repeat runs; inconclusive = weak or mixed curves; inactive = flat fitted curve, though single readings scatter.
# Test: A CellTox Green Cytotoxicity Assay to monitor cytotoxicity in HEK293 cells - 0 hour (AID 1224869); note: nearly all actives have a fitted effect of over 50% in size
# Conditions: CellTox Green fluorescence; series mostly up to 76.8 µM
# Description: National Center for Advancing Translational Sciences [NCATS]
# NIH Chemical Genomics Center [NCGC]
# U.S. Environmental Protection Agency [EPA]
# National Institutes of Environmental Health Sciences [NIEHS]
# National Toxicology Program [NTP]
# Cell-based models are critical for drug discovery. Determining the natural cytotoxic effects resulting from test compounds is an essential research activity. A CellTox Green Cytotoxicity Assay to monitor cytotoxicity in real time of continues cell culture during 40 hours of the compound treatment was used to screen Tox21 10K library compounds in Hek293 cells. CellTox Green Cytotoxicity Assay is a nonlytic, homogeneous, biofluorescent method to measure cytotoxicity in cell culture after experimental manipulation. The assay system uses a proprietary asymmetric cyanine dye that is excluded from viable cells but preferentially stains the dead cell's DNA. […] Viable cells produce no appreciable increases in fluorescence. Therefore, the fluorescence signal produced by the binding interaction with dead cell DNA is proportional to cytotoxicity.
# The mixture of Hek293 cell suspension and reagents were dispensed at 600cells/6 ul/well in 1536-well tissue culture treated black solid bottom plates using a Multidrop dispenser. After the assay plates were incubated at a 37 C/5% CO2 incubator for 5 hours, 23 nL of compounds dissolved in DMSO, positive and negative controls was transferred to the assay plate by a pintool work station. The plates were incubated at 37 C for 40 hours. The fluorescence intensity were measured at 0h, 8h, 16h, 24h, 32h and 40h time points using ViewLux plate reader during compound treatment.
# Potency is the fitted concentration of half-maximal effect.
Structure (SMILES),Potency,cytotoxicity
NC(=O)C1(N2CCCCC2)CCN(CCCN2c3ccccc3CCc3ccc(Cl)cc32)CC1,inactive,–
CCN(CCC#N)c1ccc(N=Nc2c(Cl)cc([N+](=O)[O-])cc2Cl)cc1,inactive,–
O=Cc1cc(O)ccc1Br,inactive,–
OCCN(CCO)c1nc(N2CCCCC2)c2nc(N(CCO)CCO)nc(N3CCCCC3)c2n1,21.3 µM (active),–
O=C1CCCc2c1cc1ccc3cccc4ccc2c1c34,inactive,–
Cc1ccc2oc(CN(Cc3ccccc3)C(=O)Nc3c(F)cc(F)cc3F)c(-c3ccc(Cl)cc3)c2c1,inactive,–
CCCCCCCCS(=O)C(C)Cc1ccc2c(c1)OCO2 (stereo not given),inactive,–
OCc1c[nH]c2ccccc12,inactive,–
Cc1ccc(O)c2ncccc12,inactive,–
NNC(=O)c1cccc(C(=O)NN)c1,inactive,–
Nc1c(Cl)cc(Cl)cc1Cl,inactive,–
Cc1onc(-c2c(Cl)cccc2Cl)c1C(=O)N[C@@H]1C(=O)N2[C@@H]1SC(C)(C)[C@@H]2C(=O)O,inactive,–
CN1CCC(Nc2ncc3ncnc(Nc4ccc(F)c(Cl)c4)c3n2)CC1,inactive,–
N#CSc1ccc(N)c([N+](=O)[O-])c1,inactive,–
C[n+]1cc2c3c(ccc2c2ccc4cc5c(cc4c21)OCO5)OCO3,–,-9.5% [at 15.8 µM]
CC(C)n1nc(-c2cc3cc(O)ccc3[nH]2)c2c(N)ncnc21,inactive,–
COc1cccc(N)c1,inactive,–
CC1(C)CCC(C)(C)c2cc(C(=O)Nc3ccc(C(=O)O)cc3)ccc21,inactive,–
Nc1ccccc1O,inactive,–
O=C1c2ccccc2Cc2ccccc21,inactive,–

Structure (SMILES),Potency,cytotoxicity
NC(=O)N1C(=O)C(C(=O)c2cc(Cl)cs2)c2cc(F)c(Cl)cc21 (stereo not given),inactive,–
CCOC(=O)/C=C(C)/C=C/C=C(C)/C=C/c1c(C)cc(OC)c(C)c1C,inactive,–
OCCCCCCCCCCCCBr,inactive,–
COCCCC/C(=N\OCCN)c1ccc(C(F)(F)F)cc1,inactive,–
CSc1ccc(/C=C2/C(C)=C(CC(=O)O)c3cc(F)ccc32)cc1,inactive,–
C/C=C1/C(=O)C[C@H]2[C@@H]3CCC4=CC(=O)CC[C@]4(C)[C@H]3CC[C@]12C,inactive,–
O=C(c1ccc(O)cc1O)c1ccc(O)cc1O,inactive,–
CCC(CN)=C(c1ccccc1)c1ccccc1,inactive,–
O=C(N/N=C/c1ccccc1O)c1ccncc1,inactive,–
O=C(c1ccc(F)cc1)C1CCN(CCn2c(=O)[nH]c3ccccc3c2=O)CC1,inactive,–
Oc1cccc(-c2c3nc(c(-c4cccc(O)c4)c4ccc([nH]4)c(-c4cccc(O)c4)c4nc(c(-c5cccc(O)c5)c5ccc2[nH]5)CC4)C=C3)c1,inactive,–
Oc1ccc2c(c1)-c1ccccc1C2,inactive,–
CCOc1nc2cccc(C(=O)OC(C)OC(=O)OC3CCCCC3)c2n1Cc1ccc(-c2ccccc2-c2nn[nH]n2)cc1 (stereo not given),inactive,–
O=c1c(-c2ccccc2)c1-c1ccccc1,inactive,–
Cc1cccc2c1cc1ccc3cccc4ccc2c1c34,inactive,–
Cc1oc(-c2ccccc2)nc1CCC(=O)c1ccc(CC2SC(=O)NC2=O)cc1 (stereo not given),inactive,–
CCOC(=O)O[C@H](C)OC(=O)c1ccc2c(c1)cc(C(=O)NC1CCN(C(C)C)CC1)n2Cc1cc(-c2ccc(Cl)s2)on1,inactive,–
CCCCCCCCCCCCCCCS(=O)(=O)Oc1ccccc1,inactive,–
S=c1[nH]c2ccccc2s1,inactive,–
Cc1cc(=O)oc2cc(N(C)C)ccc12,inactive,–
